Experimental data as given in PubChem BioAssay (NCATS).
Results filed as inconclusive are left out. Active and inactive are the calls of the source. Calls come from the whole dose curve; as a rule, active = well fitted cell-killing curve with a large enough effect; inconclusive = small, poorly fitted or top-dose-only effect, or effect the other way; inactive = flat fitted curve, though single readings scatter.

Tests used:
Assay in all cases: Primary qHTS to identify gynecologic anti-cancer compounds using libraries of approved drugs and bioactive compounds (AID 1345084); note: nearly all actives have a fitted effect of over 55% in size
C33A = settings: Gynecologic cancer cell panel viability, ATPlite luminescence, 48 h; series mostly up to 57.5 µM
Method in brief: (§1)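 ATP-based viability (ATPlite), 1,000 cells/well, 16 h pre-incubation, 48 h compound at 37 C, 5% CO2, 15 min RT before read.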

CAOV3 = settings: Gynecologic cancer cell panel viability, ATPlite luminescence, 48 h; series mostly up to 57.5 µM
Method in brief: as §1

CASKI = settings: Gynecologic cancer cell panel viability, ATPlite luminescence, 48 h; series mostly up to 57.5 µM
Method in brief: as §1

Es-2 = settings: Gynecologic cancer cell panel viability, ATPlite luminescence, 48 h; series mostly up to 57.5 µM
Method in brief: as §1

HeLa = settings: Gynecologic cancer cell panel viability, ATPlite luminescence, 48 h; series mostly up to 57.5 µM
Method in brief: as §1

Hek293T = settings: Gynecologic cancer cell panel viability, ATPlite luminescence, 48 h, control line for the selectivity index; series mostly up to 57.5 µM
Method in brief: as §1

JEG-3 = settings: Gynecologic cancer cell panel viability, ATPlite luminescence, 48 h; series mostly up to 57.5 µM
Method in brief: as §1

OV90 = settings: Gynecologic cancer cell panel viability, ATPlite luminescence, 48 h; series mostly up to 57.5 µM
Method in brief: as §1
% is set by controls: 0 for no effect and ±100 for the full control effect.

CN(C)[C@@H]1CCc2[nH]c3ccc(NC(=O)c4ccc(F)cc4)cc3c2C1
inactive: Potency (C33A) | Potency (CAOV3) | Potency (CASKI) | Potency (Es-2) | Potency (HeLa) | Potency (Hek293T) | Potency (JEG-3) | Potency (OV90)

CCOC(=O)C1(CCOc2ccccc2)CCN(Cc2ccc(O)c(Cl)c2)CC1
inactive: Potency (C33A) | Potency (CAOV3) | Potency (CASKI) | Potency (Es-2) | Potency (HeLa) | Potency (Hek293T) | Potency (JEG-3) | Potency (OV90)

COc1cc2c(cc1OC(C)C)[C@H](c1ccc(Cl)cc1)N(c1ccc(N(C)CC3CCC(N4CCN(C)C(=O)C4)CC3)cc1)C(=O)C2 (stereo partly drawn)
inactive: Potency (C33A) | Potency (CAOV3) | Potency (CASKI) | Potency (Es-2) | Potency (HeLa) | Potency (Hek293T) | Potency (JEG-3) | Potency (OV90)

CCOC(=O)CCNc1cc(N2CCc3ccccc3CC2)nc(-c2cccnc2)n1
inactive: Potency (C33A) | Potency (CAOV3) | Potency (CASKI) | Potency (Es-2) | Potency (HeLa) | Potency (Hek293T) | Potency (JEG-3) | Potency (OV90)

C=C1/C(=C/C=C2\CCC[C@]3(C)[C@@H]([C@H](C)/C=C/[C@H](O)C4CC4)CC[C@@H]23)C[C@@H](O)C[C@@H]1O
inactive: Potency (C33A) | Potency (CAOV3) | Potency (CASKI) | Potency (Es-2) | Potency (HeLa) | Potency (Hek293T) | Potency (JEG-3) | Potency (OV90)

C=C1CC[C@@H](O)[C@]2(C)CC[C@H]3C(=C)C(=O)O[C@@H]3[C@@H]12
inactive: Potency (C33A) | Potency (CAOV3) | Potency (CASKI) | Potency (Es-2) | Potency (HeLa) | Potency (Hek293T) | Potency (JEG-3) | Potency (OV90)

O=C(NCCCN1CCC2(CC1)OCc1ccccc12)[C@H]1CCCN1Cc1ccccc1
inactive: Potency (C33A) | Potency (CAOV3) | Potency (CASKI) | Potency (Es-2) | Potency (HeLa) | Potency (Hek293T) | Potency (JEG-3) | Potency (OV90)

COc1ccc(-c2cnc3c(-c4cccc5ncccc45)cnn3c2)cc1
inactive: Potency (C33A) | Potency (CAOV3) | Potency (CASKI) | Potency (Es-2) | Potency (HeLa) | Potency (Hek293T) | Potency (JEG-3) | Potency (OV90)

CC1(CO)CC2C(O)C3=C(CC(C)(O)C2C1)C(=O)OC3 (stereo not drawn)
inactive: Potency (C33A) | Potency (CAOV3) | Potency (CASKI) | Potency (Es-2) | Potency (HeLa) | Potency (Hek293T) | Potency (JEG-3) | Potency (OV90)

CC12CCC3C1C(c1c(cc(O)c(C(=O)c4ccccc4)c1O)O2)C3(C)C (stereo not drawn)
inactive: Potency (C33A) | Potency (CAOV3) | Potency (CASKI) | Potency (Es-2) | Potency (HeLa) | Potency (Hek293T) | Potency (JEG-3) | Potency (OV90)

C[C@H]1CC[C@@]2(OC1)O[C@H]1CC3[C@@H]4CC[C@@H]5C[C@@H](O[C@@H]6O[C@H](CO)[C@@H](O[C@@H]7O[C@H](CO[C@@H]8OC[C@@H](O)[C@H](O)[C@H]8O)[C@@H](O[C@@H]8O[C@H](CO)[C@H](O)[C@H](O)[C@H]8O)[C@H](O)[C@H]7O)[C@H](O)[C@H]6O)CC[C@]5(C)C4CC[C@]3(C)[C@H]1[C@@H]2C (stereo partly drawn)
inactive: activity change, negative = cytotoxicity (C33A) -0.589% [at 11.6 µM] | activity change, negative = cytotoxicity (CAOV3) 0.154% [at 11.6 µM] | activity change, negative = cytotoxicity (CASKI) -0.139% [at 11.6 µM] | activity change, negative = cytotoxicity (Es-2) -0.634% [at 11.6 µM] | activity change, negative = cytotoxicity (HeLa) 17.3% [at 11.6 µM] | activity change, negative = cytotoxicity (Hek293T) -0.448% [at 11.6 µM] | activity change, negative = cytotoxicity (JEG-3) -1.5% [at 11.6 µM] | activity change, negative = cytotoxicity (OV90) -9.4% [at 11.6 µM]

CC(=O)O[C@@H]1C[C@@]23C[C@@]24CC[C@H](O[C@@H]2OC[C@H](O)[C@H](O)[C@H]2O)C(C)(C)[C@@H]4CC[C@H]3[C@]2(C)[C@@H](O)C34O[C@H](C[C@@H](C)[C@@H]3[C@@]12C)[C@@H](C(C)(C)O)O4
inactive: Potency (C33A) | Potency (CAOV3) | Potency (CASKI) | Potency (Es-2) | Potency (HeLa) | Potency (Hek293T) | Potency (JEG-3) | Potency (OV90)

COC(=O)C[C@H]1C(C)(C)[C@H](OC(=O)c2ccccc2)C2CC3=C4CC(=O)O[C@@H](c5ccoc5)[C@]4(C)CCC3[C@@]1(C)C2=O (stereo partly drawn)
inactive: Potency (C33A) | Potency (CAOV3) | Potency (CASKI) | Potency (Es-2) | Potency (HeLa) | Potency (Hek293T) | Potency (JEG-3) | Potency (OV90)

Clc1cccc(COc2cncc(N3CCNCC3)n2)c1
inactive: Potency (C33A) | Potency (CAOV3) | Potency (CASKI) | Potency (Es-2) | Potency (HeLa) | Potency (Hek293T) | Potency (JEG-3) | Potency (OV90)

CC(C)c1ccccc1OC(=O)NCCc1ccc2ccccc2c1
inactive: Potency (C33A) | Potency (CAOV3) | Potency (CASKI) | Potency (Es-2) | Potency (HeLa) | Potency (Hek293T) | Potency (JEG-3) | Potency (OV90)

COc1ccccc1OCCNCC(O)CCOc1cccc2[nH]c3ccccc3c12 (stereo not drawn)
inactive: Potency (C33A) | Potency (CAOV3) | Potency (CASKI) | Potency (Es-2) | Potency (HeLa) | Potency (Hek293T) | Potency (JEG-3) | Potency (OV90)

COc1ccccc1OCCN1CC(COc2cccc3[nH]c4ccccc4c23)OCC1=O (stereo not drawn)
inactive: Potency (C33A) | Potency (CAOV3) | Potency (CASKI) | Potency (Es-2) | Potency (HeLa) | Potency (Hek293T) | Potency (JEG-3) | Potency (OV90)

CC1(NC(=O)c2ccc(C#Cc3cccc(F)c3)cn2)COC1
inactive: Potency (C33A) | Potency (CAOV3) | Potency (CASKI) | Potency (Es-2) | Potency (HeLa) | Potency (Hek293T) | Potency (JEG-3) | Potency (OV90)

Cc1ccc(C)c(NC(=O)[C@@H]2CCCN2S(=O)(=O)c2cccc3cccnc23)c1
inactive: Potency (C33A) | Potency (CAOV3) | Potency (CASKI) | Potency (Es-2) | Potency (HeLa) | Potency (Hek293T) | Potency (JEG-3) | Potency (OV90)

C[C@@H](NC(=O)C(=O)c1c[nH]c2ccc([N+](=O)[O-])cc12)c1ccccc1
inactive: Potency (C33A) | Potency (CAOV3) | Potency (CASKI) | Potency (Es-2) | Potency (HeLa) | Potency (Hek293T) | Potency (JEG-3) | Potency (OV90)

O=C1C[C@]23C=CCN4CCC5c6cc7c(cc6N1[C@@]5(CC2)C43)OCO7 (stereo partly drawn)
inactive: Potency (C33A) | Potency (CAOV3) | Potency (CASKI) | Potency (Es-2) | Potency (HeLa) | Potency (Hek293T) | Potency (JEG-3) | Potency (OV90)
